# According to PubChem BioAssay AID1445 (SRMLSC, 2008):
# About 910 (0.41%) of roughly 220,000 compounds were called active.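 The calls were made as follows: active = primary inhibition above the hit cutoff, then over 50% inhibition at one or more dose response concentrations (cut at about 23% in these data, passing the limit was not always enough); inconclusive = conflicting primary data, or primary hits not chosen for dose response; inactive = low primary inhibition, or under 50% at every dose.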 The entries come from a sample that favours actives as a whole. Entries with a potency or affinity are not part of this list.
# Target: Aminopeptidase N (Plasmodium falciparum (isolate 3D7)) (UniProt O96935)
# Sequence (O96935 whole entry, looked up): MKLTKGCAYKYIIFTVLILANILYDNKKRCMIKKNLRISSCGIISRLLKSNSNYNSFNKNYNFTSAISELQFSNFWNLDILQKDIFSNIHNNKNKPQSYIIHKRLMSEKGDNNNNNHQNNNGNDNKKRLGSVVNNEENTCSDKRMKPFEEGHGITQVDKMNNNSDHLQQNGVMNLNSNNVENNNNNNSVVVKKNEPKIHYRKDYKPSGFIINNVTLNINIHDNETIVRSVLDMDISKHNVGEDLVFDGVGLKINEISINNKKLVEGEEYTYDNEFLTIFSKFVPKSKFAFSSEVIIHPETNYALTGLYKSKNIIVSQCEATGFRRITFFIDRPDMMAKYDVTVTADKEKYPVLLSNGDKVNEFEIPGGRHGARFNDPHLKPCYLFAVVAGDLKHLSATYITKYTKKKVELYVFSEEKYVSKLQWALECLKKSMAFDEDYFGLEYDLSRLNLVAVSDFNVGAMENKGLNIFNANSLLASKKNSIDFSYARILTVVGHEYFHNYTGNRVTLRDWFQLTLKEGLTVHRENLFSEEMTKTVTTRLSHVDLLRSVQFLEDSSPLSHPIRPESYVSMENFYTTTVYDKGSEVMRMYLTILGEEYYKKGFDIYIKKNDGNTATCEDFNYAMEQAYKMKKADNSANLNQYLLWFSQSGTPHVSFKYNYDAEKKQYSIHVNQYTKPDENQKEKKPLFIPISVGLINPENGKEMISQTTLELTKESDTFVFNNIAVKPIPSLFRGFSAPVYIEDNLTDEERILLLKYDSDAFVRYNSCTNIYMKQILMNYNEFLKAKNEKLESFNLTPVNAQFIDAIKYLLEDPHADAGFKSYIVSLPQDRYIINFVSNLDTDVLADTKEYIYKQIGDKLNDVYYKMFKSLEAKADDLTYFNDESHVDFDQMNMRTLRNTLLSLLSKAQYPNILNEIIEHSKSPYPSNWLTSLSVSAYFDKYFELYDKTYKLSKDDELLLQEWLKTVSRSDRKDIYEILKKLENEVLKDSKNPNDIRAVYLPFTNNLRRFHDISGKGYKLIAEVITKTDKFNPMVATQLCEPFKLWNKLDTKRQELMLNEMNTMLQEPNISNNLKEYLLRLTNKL
# Experiment: malaria alanyl aminopeptidase activity blockers – biochemical, fluorogenic H-Leu-NHMec substrate, 1536-well (AID 1445);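 also: plate controls were DMSO full reaction for no effect and no enzyme background for full effect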
# Conditions: recombinant M1AAP, H-Leu-NHMec fluorogenic kinetic assay; at 30 µM, stronger effect = higher value unless noted
row,SMILES,inhibition
1,C=CCn1c(SCC(=O)C23CC4CC(CC(C4)C2)C3)nc(O)cc1=O,5.12% (inactive)
2,Cn1nnnc1Sc1ccc([N+](=O)[O-])cc1Cl,4.02% (inactive)
3,CCN(CC)CCCNC(=O)c1ccc(N2CCCCC2)c(NS(=O)(=O)c2ccc(C)cc2)c1,-3.11% (inactive)
4,COc1ccc(C)cc1-n1nnnc1SC/C(O)=C(\C#N)c1nc2ccccc2[nH]1,-0.98% (inactive)
5,O=C(CN1CCC(NC(=O)c2ccc(Br)cc2)CC1)NCc1cccs1,17.5% (inactive)
6,CCOCCCNC(=O)CN(c1cc([N+](=O)[O-])ccc1OC)S(C)(=O)=O,2.57% (inactive)
7,CC(=O)/C(N=Nc1ccc(C(=O)O)cc1)=C(\C)O,7.52% (inactive)
8,Cc1ccc(S(=O)(=O)C2CS(=O)(=O)CC2O)cc1 (stereo not drawn),-0.11% (inactive)
9,CCSc1nc2ccccc2n1CC(=O)N1CCOCC1,8.83% (inactive)
10,O=C(O)COc1ccccc1/C=N/NC(=O)CSc1nnc(SCc2ccccc2)s1,14.1% (inactive)
11,COc1ccc(OC)c(S(=O)(=O)N2CCC(C(=O)NCc3ccccc3)CC2)c1,57.9% (active)
12,O=Cc1ccc2cccnc2n1,3.17% (inactive)
13,COc1ccc(NC(=O)c2ccccc2C)c(OC)c1,5.69% (inactive)
14,O=C(Cn1cccc1C(=O)c1ccccc1)NCc1ccccn1,4.68% (inactive)
15,c1ccc(Oc2cccc(NC3=NCCC3)c2)cc1,29.3% (active)
16,O=C(O)c1ccccc1N/N=C/c1cc(Br)cc(Br)c1O,17.7% (inactive)
17,CN(C)CCCNC(=O)c1ccc(Cl)c(S(=O)(=O)N(C)c2ccccc2)c1,7.27% (inactive)
18,O=C(O)CCN1C(=O)/C(=C\c2ccc(-c3nc4ccccc4s3)o2)SC1=S,20.7% (inactive)
19,O=C(NC1CCCCCCC1)c1ccc2c(c1)N(Cc1ccc(F)cc1)C(=O)CS2=O (stereo not drawn),23.5% (active)
20,COC(=O)c1cc(C(=O)OC)cc(N2C(=O)CC(NNC(=O)c3ccccc3Br)C2=O)c1 (stereo not drawn),17.2% (inactive)
21,CCOc1ccc(OCCCC(=O)NC2=NCCS2)cc1,-1.08% (inactive)
22,COc1ccc(NC(=O)c2ccc(-c3ccccc3Cl)o2)cc1,2.03% (inactive)
23,O=C1/C(=C/C=C/c2ccco2)SC(=S)N1c1ccc(O)cc1,15.5% (inactive)
24,COc1ccc(S(=O)(=O)N2CCN(C)CC2)cc1Br,-2.63% (inactive)

row,SMILES,inhibition
1,COc1cccc2c(=O)c3cccc(N)c3[nH]c12,17.7% (inactive)
2,Cc1ccc2c(c1)-c1c(cnn1CC(=O)O)CO2,0.53% (inactive)
3,CC(=O)Nc1ccc(NC(=O)CSc2nc3nc(-c4cccs4)cc(C(F)(F)F)c3c(=O)[nH]2)cc1,13.8% (inactive)
4,O=C(NNC(=O)c1ccc2ccccc2c1O)c1ccccc1Cl,25.2% (active)
5,CCCc1cc(=O)oc2cc(C)cc(OCc3nn[nH]n3)c12,17.7% (inactive)
6,O=S(=O)(Nc1ccc(O)c(Sc2nc3ccccc3s2)c1)c1ccc(F)cc1,7.05% (inactive)
7,CCC(CC)NC(=O)c1cccc(Br)c1,4.75% (inactive)
8,COCCCNc1nc2ccccc2[nH]c1=O,7.88% (inactive)
9,N#Cc1c(N2C(=O)Nc3ccccc3N2O)sc2c1CCCCCC2,11.8% (inactive)
10,CC(=O)Nc1ccc(-c2nnc(SCC(=O)Nc3ccc4c(c3)oc3ccccc34)n2C)cc1,8.23% (inactive)
11,CCOC(=O)N=Nc1c(O)n(CC)c2ccccc12,3.07% (inactive)
12,NC(=O)c1ccc(-n2nnnc2SCC(=O)Nc2ccc(N3CCOCC3)c(Cl)c2)cc1,-2.55% (inactive)
13,CCCc1c(C(=O)NNc2cc(C(F)(F)F)ccc2Cl)cnn1-c1ccccc1,-1.62% (inactive)
14,COc1ccc(C2=C/C(=C\c3ccc(OC(C)=O)cc3)C(=O)O2)cc1,-2.13% (inactive)
15,COC(=O)c1c(NC(NC(=O)c2ccccc2)(C(F)(F)F)C(F)(F)F)sc2c1CCN(C)C2,2.95% (inactive)
16,CCn1c(SCC(=O)N/N=C/c2cc(OC)c(O)c(OC)c2)nc2ccccc21,3.33% (inactive)
17,CC1=NN(c2ccccc2)C(=O)C1C(=O)c1ccccc1 (stereo not drawn),14.1% (inactive)
18,Cn1c(=O)c2cc(S(=O)(=O)Nc3cc(C(=O)O)cc(C(=O)O)c3)ccc2n(C)c1=O,2.45% (inactive)
19,CNc1oc(-c2cccs2)nc1C#N,13% (inactive)
20,CC(C)c1cc(C(=O)Nc2sc3c(c2C#N)CCC3)no1,20.6% (inactive)
21,Cc1ccc(C(=O)C(OC(=O)c2cnccn2)c2ccccc2)cc1 (stereo not drawn),1.17% (inactive)
22,CCCCN(C)C1=Nc2cccc3cccc1c23,26.3% (active)
23,CSC(=NC#N)N1CCN(c2ccc([N+](=O)[O-])cc2)CC1,8.93% (inactive)
24,O=C(O)CC/C(=N\Nc1ccc([N+](=O)[O-])cc1)c1ccccc1,7.87% (inactive)
